This is part of a sample that, as a whole, favours compounds with a hit. Of some 79,000 tested, about 15% had one in any assay. Active and inactive are the calls of the source. No stated cut-off is given here; in the data, active means growth inhibition above about 70%; inactive means the rest.
Experiment: NCI Yeast Anticancer Drug Screen. Data for the rad50EPP+ strain (AID 151);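 further: 0% = growth of vehicle-treated control cultures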
Conditions: S. cerevisiae rad50 mutant strain, at 3.7 µM, stronger effect = higher value
Summary of the method: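 rad50EPP+ yeast treated with test compounds. Readout: growth vs vehicle control.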

Q: With CCC/C(Cl)=N\OC(=O)Nc1cccc(C(F)(F)F)c1 as the compound, how does the growth inhibition read?
A: 32% (inactive)

Q: Which growth inhibition does the source give for [O-][n+]1c2ccc(O)cc2nc2ccc(Cl)cc21 here?
A: 16% (inactive)

Q: With Clc1ccccc1C1OC1c1ccccc1Cl (stereo not given) as the compound, how does the growth inhibition read?
A: -56% (inactive)

Q: Which growth inhibition does the source give for c1ccc2c(c1)c1ncccc1c1nccnc21 here?
A: 33% (inactive)

Q: Which growth inhibition does the source give for CC(=O)Nc1ccc2c(c1)C(=Nc1ccc(C(=O)O)cc1)c1ccccc1-2 here?
A: 7% (inactive)

Q: With COc1ccc(OC)c2cc3ccccc3cc12 as the compound, how does the growth inhibition read?
A: 7% (inactive)

Q: Which growth inhibition does the source give for COc1cc(C2c3cc4c(cc3OC(NNc3ccccc3)C2C)OCO4)cc(OC)c1OC (stereo not given) here?
A: 42% (inactive)

Q: Which growth inhibition does the source give for O=C1c2cc([N+](=O)[O-])ccc2-c2cccc(F)c21 here?
A: 27% (inactive)

Q: With CCCCCCCCCCCC(=O)N(C)C as the compound, how does the growth inhibition read?
A: 18% (inactive)

Q: For CCCCCCCCCCCC1=C(O)C(=O)C=C(O)C1=O, which growth inhibition is on record?
A: -14% (inactive)

Q: For Cc1ccc(CSC(N)=Nc2ccccc2)cc1C, which growth inhibition is on record?
A: 12% (inactive)

Q: Which growth inhibition does the source give for CCCCCCCCCCC1CCC(=O)O1 (stereo not given) here?
A: 3% (inactive)

Q: For O=[N+]([O-])c1cc(CCl)ccc1CCl, which growth inhibition is on record?
A: 44% (inactive)

Q: For Nc1ccc2c(c1)C(=O)c1cccc(N)c1C2=O, which growth inhibition is on record?
A: 50% (inactive)

Q: With CCCCCCCCCCNC(=O)OCC as the compound, how does the growth inhibition read?
A: 9% (inactive)

Q: With CC1=C(C)Cc2c(O)ccc(O)c2C1 as the compound, how does the growth inhibition read?
A: 46% (inactive)

Q: With COc1ccc2c(c1)C(=O)c1ccccc1C2 as the compound, how does the growth inhibition read?
A: 10% (inactive)

Q: With CCC(=O)OCCn1c2nc(=O)[nH]c(=O)c-2nc2cc(C)c(C)cc21 as the compound, how does the growth inhibition read?
A: -13% (inactive)

Q: For O=C(OCCN1CCCCCC1)C(c1ccsc1)C1CCCCC1 (stereo not given), which growth inhibition is on record?
A: -1% (inactive)

Q: With Oc1c(Br)cc(Br)cc1C1CCCCC1 as the compound, how does the growth inhibition read?
A: 9% (inactive)

Source: PubChem BioAssay (NCI)
